Data as given in PubChem BioAssay (NCATS).
Inconclusive results are not listed. Active and inactive are the calls of the source. The call rests on the fitted dose curve; in most records, active means well fitted curve in the direction sought with a large enough effect; inconclusive means small, poorly fitted or top-dose-only effect, or another doubt; inactive means no such curve, though single readings can be large; an effect the other way counts as inactive or inconclusive.

System: not listed separately
Assay: qHTS for Activators of Parkin Expression: LOPAC Validation Assay (FLuc Reporter) (AID 720573;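 further: 0% = DMSO and 100% = positive control compounds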)
Settings: Cell line, PRKN promoter firefly luciferase reporter, vehicle wells = 0, positive control = 100%; series mostly up to 46.1 µM; activation: at the top concentration
Procedure, shortened: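 A neuronal cell line harbouring FLuc and NLuc reporters behind the Parkin promoter was exposed to compounds for 24 h. Firefly luciferase signal, measured after 10 min with detection reagent, was scaled to DMSO and positive-control wells.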

Row | SMILES | activation
1 | OCCN1CCN(CCCN2c3ccccc3C=Cc3ccccc32)CC1 | -7.54% (inactive)
2 | C[N+](C)(C)CCOC(N)=O | 4.17% (inactive)
3 | Cc1ccc(/C(=C\CN2CCCC2)c2ccccn2)cc1 | -3.49% (inactive)
4 | CCCC(C(=O)OCCN(CC)CC)(c1ccccc1)c1ccccc1 | 0.823% (inactive)
5 | OC(CCN1CCCCC1)(c1ccccc1)C1CCCCC1 (stereo unspecified) | -7.17% (inactive)
6 | COc1ccc2c(c1OC)C(=O)O[C@@H]2[C@H]1c2c(cc3c(c2OC)OCO3)CCN1C | -3.99% (inactive)
7 | C(=C\c1ccccc1)/CN1CCN(C(c2ccccc2)c2ccccc2)CC1 | -12.4% (inactive)
8 | CC(C)COCC(CN(Cc1ccccc1)c1ccccc1)N1CCCC1 (stereo unspecified) | -9.23% (inactive)
9 | Cc1nc2c([nH]1)c(=O)n(C)c(=O)n2Cc1ccco1 | 7.34% (inactive)
10 | CN/C(=C\[N+](=O)[O-])NCCSCc1ccc(CN(C)C)o1 | -10.5% (inactive)
11 | N[C@@H](COP(=O)(O)O)C(=O)O | -0.629% (inactive)
12 | O=C1NCN(c2ccccc2)C12CCN(CCCC(c1ccc(F)cc1)c1ccc(F)cc1)CC2 | -14.1% (inactive)
13 | O=C(CCNNC(=O)c1ccncc1)NCc1ccccc1 | 27% (inactive)
14 | NC(Cc1ccc(Cl)cc1)C(=O)O (stereo unspecified) | -2.47% (inactive)
15 | CC(C)(C)NCC(O)c1cc(O)cc(O)c1 (stereo unspecified) | -4.74% (inactive)
16 | Cc1nc2ccccn2c(=O)c1CCN1CCC(C(=O)c2ccc(F)cc2)CC1 | -8.81% (inactive)
17 | C[C@@H](O)[C@H]1C(=O)N2C(C(=O)O)=C(SCCN=CN)C[C@H]12 | -3.68% (inactive)
18 | CCn1cc(C(=O)O)c(=O)c2cc3c(cc21)OCO3 | -10.8% (inactive)
19 | Cc1scc2c1N(C(=O)CN1CCN(C)CC1)c1ccccc1NC2=O | -5.35% (inactive)

Target: T1, Hexokinase-4 (Homo sapiens) + Glucokinase regulatory protein (Homo sapiens) (UniProt P35557+Q14397)
Assay: qHTS assay for inhibitors of recombinant human GCK-GKRP interaction: Diaphorase-coupled assay (AID 743205)
Settings: G6PDH/diaphorase resorufin fluorescence; series mostly up to 57.5 µM; activity change, positive = activation: at the top concentration
Procedure, shortened: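 Inhibitors of the GCK–GKRP complex relieve GKRP suppression of GCK, detected through a G6PDH–diaphorase cascade reducing resazurin. Human GST-GCK and FLAG-GKRP are used at 10 nM with 5 mM glucose and 0.4 mM ATP.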

T1 sequence (P35557 whole entry, looked up): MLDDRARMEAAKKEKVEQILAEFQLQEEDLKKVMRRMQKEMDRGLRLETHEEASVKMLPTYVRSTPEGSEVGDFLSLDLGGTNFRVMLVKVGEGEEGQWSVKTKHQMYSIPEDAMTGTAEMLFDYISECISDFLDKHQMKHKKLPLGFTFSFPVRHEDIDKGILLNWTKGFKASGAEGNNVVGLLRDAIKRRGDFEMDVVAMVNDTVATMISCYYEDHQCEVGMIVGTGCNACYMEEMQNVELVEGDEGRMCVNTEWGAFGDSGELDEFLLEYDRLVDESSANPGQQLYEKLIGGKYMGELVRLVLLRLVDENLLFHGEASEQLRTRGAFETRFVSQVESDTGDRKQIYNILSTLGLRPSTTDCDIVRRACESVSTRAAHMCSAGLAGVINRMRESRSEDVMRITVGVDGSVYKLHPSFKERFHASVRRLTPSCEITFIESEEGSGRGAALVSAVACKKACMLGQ
T1 sequence (Q14397 whole entry, looked up): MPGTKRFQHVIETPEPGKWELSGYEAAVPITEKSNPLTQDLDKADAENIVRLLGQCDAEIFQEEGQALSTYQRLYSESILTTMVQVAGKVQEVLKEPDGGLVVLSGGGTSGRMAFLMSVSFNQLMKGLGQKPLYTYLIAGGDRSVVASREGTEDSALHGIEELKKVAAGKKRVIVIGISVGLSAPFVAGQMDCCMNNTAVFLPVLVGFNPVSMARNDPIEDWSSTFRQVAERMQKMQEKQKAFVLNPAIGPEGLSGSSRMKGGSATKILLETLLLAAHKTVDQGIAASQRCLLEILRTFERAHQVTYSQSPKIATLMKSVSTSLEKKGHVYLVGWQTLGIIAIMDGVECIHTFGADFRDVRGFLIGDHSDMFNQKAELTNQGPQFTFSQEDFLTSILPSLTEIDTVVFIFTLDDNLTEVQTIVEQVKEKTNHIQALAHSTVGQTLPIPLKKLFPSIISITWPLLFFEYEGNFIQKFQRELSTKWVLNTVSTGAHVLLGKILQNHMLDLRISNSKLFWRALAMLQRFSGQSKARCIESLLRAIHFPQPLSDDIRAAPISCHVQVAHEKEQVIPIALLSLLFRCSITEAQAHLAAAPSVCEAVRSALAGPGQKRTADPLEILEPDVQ

Row | SMILES | activity change, positive = activation
20 | C[N+](C)(C)CCCCCCCCCC[N+](C)(C)C | -2.7% (inactive)
21 | Cc1cccc(C)c1NC(=O)C(C)N (stereo unspecified) | 0.932% (inactive)
22 | Fc1ccc(C(c2ccc(F)cc2)N2CCN(C/C=C/c3ccccc3)CC2)cc1 | -9.08% (inactive)
23 | NC(=O)c1cn(Cc2c(F)cccc2F)nn1 | -1.15% (inactive)
24 | CC[N+](C)(C)c1cccc(O)c1 | -6.33% (inactive)
25 | CC(C)NCC(O)c1cc(O)cc(O)c1 (stereo unspecified) | -12.5% (inactive)
26 | CC1=NS(=O)(=O)c2cc(Cl)ccc2N1 | -4.81% (inactive)
27 | C#CCN(C)CCCOc1ccc(Cl)cc1Cl | 2.73% (inactive)
28 | CN1CCN(CC(=O)N2c3ccccc3C(=O)Nc3cccnc32)CC1 | -4.45% (inactive)
29 | CN(C)C(=O)Oc1ccc[n+](C)c1 | 0.229% (inactive)
30 | CSc1ccc(C(=O)c2[nH]c(=O)[nH]c2C)cc1 | -4.69% (inactive)
31 | CCN(CC)CCOCCOC(=O)C1(c2ccccc2)CCCC1 | 1.52% (inactive)

Target: T1, Hexokinase-4 (Homo sapiens) + Glucokinase regulatory protein (Homo sapiens)
Assay: qHTS assay for inhibitors of recombinant human GCK-GKRP interaction: ADP-Glo assay (AID 743206);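 further: plate controls were DMSO plus enzyme for no effect and no enzyme for full effect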
Settings: ADP-Glo luminescence, 60 min, 0% = vehicle-only wells with enzyme present; series mostly up to 76.9 µM; activity, positive = activation: at the top concentration
Procedure, shortened: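 Pin-transferred compounds meet a 15 nM GST-GCK/15 nM FLAG-GKRP/2 uM S6P mix (dispense concentrations). ATP is then added to 0.4 mM final with 5 mM glucose, and the reaction runs 60 min at room temperature. ADP is quantified luminescently.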

Row | SMILES | activity, positive = activation
32 | C[N+](C)(C)CCCCCCCCCC[N+](C)(C)C | 0.588% (inactive)
33 | OCCN1CCN(CCCN2c3ccccc3C=Cc3ccccc32)CC1 | 0.849% (inactive)
34 | C[N+](C)(C)CCOC(N)=O | 4.75% (inactive)
35 | Cc1cccc(C)c1NC(=O)C(C)N (stereo unspecified) | 3.75% (inactive)
36 | Fc1ccc(C(c2ccc(F)cc2)N2CCN(C/C=C/c3ccccc3)CC2)cc1 | 2.01% (inactive)
37 | NC(=O)c1cn(Cc2c(F)cccc2F)nn1 | 0.273% (inactive)
38 | CC[N+](C)(C)c1cccc(O)c1 | 2.59% (inactive)
39 | CC(C)NCC(O)c1cc(O)cc(O)c1 (stereo unspecified) | 5.08% (inactive)
40 | CCCC(C(=O)OCCN(CC)CC)(c1ccccc1)c1ccccc1 | 4.94% (inactive)
41 | CC1=NS(=O)(=O)c2cc(Cl)ccc2N1 | -0.904% (inactive)
42 | OC(CCN1CCCCC1)(c1ccccc1)C1CCCCC1 (stereo unspecified) | 5.35% (inactive)
43 | COc1ccc2c(c1OC)C(=O)O[C@@H]2[C@H]1c2c(cc3c(c2OC)OCO3)CCN1C | 0.929% (inactive)
44 | C(=C\c1ccccc1)/CN1CCN(C(c2ccccc2)c2ccccc2)CC1 | 0.184% (inactive)
45 | C#CCN(C)CCCOc1ccc(Cl)cc1Cl | 1.59% (inactive)
46 | CC(C)COCC(CN(Cc1ccccc1)c1ccccc1)N1CCCC1 (stereo unspecified) | -0.386% (inactive)
